This is part of a sample that, as a whole, favours compounds with a hit. Of some 79,000 tested, about 15% had one in any assay. No stated cut-off is given here; in the data, active means growth inhibition above about 70%; inactive means the rest.
Experiments:
[1] = NCI Yeast Anticancer Drug Screen. Data for the rad50 strain (AID 155);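 further: 0% = growth of vehicle-only cultures of the same strain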; conditions: S. cerevisiae rad50 strain growth inhibition; at 50.0 µM; stronger effect = higher value
Method in brief: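 Growth of the mutant yeast was measured after compound exposure and referenced to vehicle-treated cultures.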

[2] = NCI Yeast Anticancer Drug Screen. Data for the mec2-1 strain (AID 157); conditions: S. cerevisiae mec2-1 strain, at 50.0 µM, stronger effect = higher value
Method in brief: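 Vehicle-treated cultures served as reference for growth inhibition of compound-exposed mec2-1 yeast.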

[3] = NCI Yeast Anticancer Drug Screen. Data for the sgs1 mgt1 strain (AID 161);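 further: 0% = growth of cultures given vehicle only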; conditions: S. cerevisiae sgs1 mgt1 strain, at 50.0 µM, stronger effect = higher value
Method in brief: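 Mutant yeast exposed to compound; growth scored against vehicle-only wells.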

[4] = NCI Yeast Anticancer Drug Screen. Data for the cln2 rad14 strain (AID 165);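 further: 0% = growth equal to vehicle treated cultures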; conditions: S. cerevisiae cln2 rad14 strain, at 50.0 µM, stronger effect = higher value
Method in brief: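 Each compound was tested on cln2 rad14 yeast. Inhibition of growth was calculated against vehicle-exposed controls.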

[5] = NCI Yeast Anticancer Drug Screen. Data for the bub3 strain (AID 167); conditions: S. cerevisiae bub3 mutant strain, at 50.0 µM, stronger effect = higher value
Method in brief: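 Whole-cell yeast assay. The mutant strain was incubated with compounds, and growth inhibition was determined by comparison with vehicle-treated cells.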

[6] = NCI Yeast Anticancer Drug Screen. Data for the mlh1 rad18 strain (AID 175); conditions: S. cerevisiae mlh1 rad18 strain growth inhibition; at 50.0 µM; stronger effect = higher value
Method in brief: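 Vehicle-treated cultures served as the reference for growth inhibition in a yeast strain carrying DNA damage repair alterations exposed to each compound.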

Measured: growth inhibition

COc1cc(C(C)O)c[n+](CCc2c[nH]c3ccccc23)c1 (stereo unspecified)
inactive: [1] -30% | [2] -19.5% | [3] -45.9% | [4] -8.1% | [5] -28% | [6] -36.5%

Cc1ccc(S(=O)(=O)N(CC(O)c2ccccc2)CC(O)c2ccccc2)cc1 (stereo unspecified)
inactive: [1] -3.95% | [2] -1.7% | [3] -18.2% | [4] 3.5% | [5] 3.95% | [6] -8%

O=C(c1no[n+]([O-])c1C(=O)c1csc2ccccc12)c1csc2ccccc12
inactive: [1] -9.7% | [2] -2.2% | [3] -31.9% | [4] -39.9% | [5] -10.3% | [6] -0.25%

CN(c1ccccc1)S(=O)(=O)c1ccc(Cl)cc1
inactive: [1] 38% | [2] 19.1% | [3] 32.1% | [4] 11.4% | [5] 43.2% | [6] 25.9%

OCC(CO)=C1c2ccccc2-c2ccccc21
inactive: [1] 11% | [2] -6.2% | [3] -8.15% | [4] -28.8% | [5] -1.5% | [6] 5.55%

OC1COC(O)(CN2CCOCC2)C(O)C1O (stereo unspecified)
inactive: [1] 14.2% | [2] 5.95% | [3] 10.6% | [4] 4.75% | [5] 18.1% | [6] 7.6%

COCCCC(O)CNC(C)C (stereo unspecified)
inactive: [1] -11.2% | [2] 7.1% | [3] -16.4% | [4] -18.2% | [5] 0.95% | [6] -5.95%

CC(C)C1=CC(=Nc2ccc(N(C)C)cc2)C=CC1=O
inactive: [1] -1.35% | [2] 6.4% | [3] 9.5% | [4] -29.2% | [5] 18% | [6] -13.1%

O=C(Cc1ccccc1)NN1C(=O)C(Cl)C1c1ccccc1 (stereo unspecified)
inactive: [1] -10.3% | [2] 15.2% | [3] -12.5% | [4] 4.8% | [5] -5% | [6] -2.3%

CN(C)CCNC(=O)c1cccc(N(C)C(=O)c2ccccc2)c1[N+](=O)[O-]
inactive: [1] 6.65% | [2] -9.45% | [3] 6.5% | [4] 17.6% | [5] 7.05% | [6] 3.15%

O=C1CN(N2C(=O)CSC2C23CC4CC(CC(C4)C2)C3)C(=O)CN1c1ccccc1 (stereo unspecified)
inactive: [1] 7.2% | [2] 2.1% | [3] 13% | [4] 24.8% | [5] -2.6% | [6] 12.8%

Brc1cccc2c(SCCCCCCSc3c4ccccc4nc4c(Br)cccc34)c3ccccc3nc12
inactive: [1] 3.1% | [2] -16.1% | [3] -18.8% | [4] -52.5% | [5] -21% | [6] 5.85%

CC(=O)NCC(O)C(O)C(O)C(O)COC(=O)c1ccccc1 (stereo unspecified)
inactive: [1] 6.6% | [2] -1.25% | [3] 19.2% | [4] -6.45% | [5] -2.15% | [6] -5%

O=C=Nc1ccccc1[N+](=O)[O-]
inactive: [1] -4.25% | [2] -28% | [3] -15.8% | [4] -65.5% | [5] -0.55% | [6] -9.2%

COC(=N)Cc1cc(OC)cc(OC)c1
inactive: [1] -2.45% | [2] 6.4% | [3] 7.45% | [4] -12.7% | [5] 21.2% | [6] -6.6%

CN1C/C(=C\c2ccc(N(C)C)cc2)C(=O)/C(=C/c2ccc(N(C)C)cc2)C1
inactive: [1] -17.6% | [2] -8.05% | [3] -2.2% | [4] -1.35% | [5] 4.05% | [6] -9.85%

C=CCC(C(=O)O)c1ccccc1 (stereo unspecified)
inactive: [1] -11.2% | [2] -12.2% | [3] -5.2% | [4] -29.9% | [5] -14.6% | [6] 1.75%

COC1(OC)CCCCCCCCC(OC)(OC)CCCCCCCC1
inactive: [1] 7.5% | [2] -18.4% | [3] -10.4% | [4] 13% | [5] 16.2% | [6] -8.2%

Cc1csc2nc3[nH]ncc3c(=O)n12
inactive: [1] -21.6% | [2] -59% | [3] -15.1% | [4] -9.85% | [5] -5.65% | [6] -14.9%

Cn1c(=O)c2c(nc(C[N+]3([O-])CCOCC3)n2C)n(C)c1=O
inactive: [1] -4.75% | [2] -34.9% | [3] -27.9% | [4] 8.35% | [5] -11.5% | [6] -27.9%

COc1cc(C)c(O)c(C)c1C
inactive: [1] -1.9% | [2] -4.1% | [3] -6.55% | [4] -30.3% | [5] -13.1% | [6] 8.35%

C=C(C)COC(CCC)OCC(=C)C
inactive: [1] 6.85% | [2] 8.1% | [3] -8.45% | [4] 8.85% | [5] -2.3% | [6] 21.1%

COc1ccc(/C=C/C(=O)c2sc(N)nc2C)cc1
inactive: [1] 26.5% | [2] -5.55% | [3] -0.4% | [4] 24.6% | [5] 3.95% | [6] 13.6%

CNc1nc2c(C)ccc3nc(N(C)C)nc-3c2n1C
inactive: [1] 0.6% | [2] -22.2% | [3] 4.4% | [4] 16.4% | [5] 20.1% | [6] 14.8%

COC1(OC)c2no[n+]([O-])c2C(OC)(OC)c2c1no[n+]2[O-]
inactive: [1] -11.7% | [2] -4.8% | [3] -6.35% | [4] 19.1% | [5] 20.6% | [6] -4.35%

COc1ccc(C(=O)c2cccc(C(=O)c3ccc(OC)cc3)c2)cc1
inactive: [1] -13.1% | [2] -19.4% | [3] -3.5% | [4] -0.9% | [5] -13.5% | [6] -4.15%

C=CCNC(=S)N1CC(C)C(=O)Nc2ccccc21 (stereo unspecified)
inactive: [1] -26.1% | [2] -18.2% | [3] -29.9% | [4] 6.6% | [5] 11.3% | [6] -14.4%

CC(=O)Oc1ccc(C2c3cc(OC(C)=O)c(OC(C)=O)cc3CC3C(=O)OCC32)cc1OC(C)=O (stereo unspecified)
inactive: [1] 2.45% | [2] -4.85% | [3] 2.6% | [4] -36.3% | [5] 12.3% | [6] 1.1%

COc1cccc(C2N=NC3=C(CCCC3)N2O)c1O (stereo unspecified)
inactive: [1] 14.4% | [2] 11% | [3] 10.2% | [4] 21.4% | [5] 25.1% | [6] 19.5%

Cc1cc(OCCBr)ccc1[N+](=O)[O-]
inactive: [1] -4.5% | [2] 9.45% | [3] -17.6% | [4] -15.1% | [5] 22.7% | [6] 0.45%

COC(=O)c1cc(-c2ccccc2)nc2c(Cl)cc(Cl)cc12
inactive: [1] -4.4% | [2] -12.1% | [3] -5.55% | [4] -28.6% | [5] 11.7% | [6] -14.4%

C=Cc1c(C)c(OC)cc2c1Oc1ccc(OC)c(C)c1CC2
inactive: [1] 0.75% | [2] -0.2% | [3] 19.5% | [4] 8.35% | [5] 13.8% | [6] -23.6%

CCOC(=O)C1=C2c3ccc4cc(OC)ccc4c3CCC2(C)C(=O)C1 (stereo unspecified)
inactive: [1] -19.1% | [2] 15.5% | [3] -2.55% | [4] -21.1% | [5] -11.2% | [6] -21.1%

CC1CCCCNC1=S (stereo unspecified)
inactive: [1] -6.95% | [2] 19.6% | [3] 19.9% | [4] 6.6% | [5] 17.8% | [6] 27.1%

O=C1c2ccccc2C(=O)N1CCOCCOCCOCCN1C(=O)c2ccccc2C1=O
inactive: [1] 9.4% | [2] -5.95% | [3] -0.75% | [4] -12.3% | [5] -2.75% | [6] -36%

CC(=O)n1oc2ccc(Br)cc2c1=O
inactive: [1] -3.6% | [2] 1.2% | [3] -7.8% | [4] -5.4% | [5] 9.25% | [6] 9.75%

CN(C)c1ccc(SC2OC(CO)C(O)C(O)C2O)cc1 (stereo unspecified)
inactive: [1] -12.8% | [2] -5.25% | [3] -7.3% | [4] -54.5% | [5] 3.7% | [6] -10%

C[N+]1(CC[N+]2(C)CCCC2c2cccnc2)CCCC1c1cccnc1 (stereo unspecified)
inactive: [1] 6.15% | [2] -0.2% | [3] -16.9% | [4] -34.5% | [5] 28% | [6] 19.9%

CCCCCNC(=O)Nc1cccc(Cl)c1C
inactive: [1] -1.4% | [2] 6.75% | [3] 3.55% | [4] 11.4% | [5] 16.6% | [6] -20.6%

COC(=O)C(/C(=N/NC(=O)c1ccncc1)C(=O)Nc1ccccc1OC)c1nc2ccc(Cl)cc2[nH]c1=O (stereo unspecified)
inactive: [1] 5.8% | [2] -6% | [3] -11% | [4] -38% | [5] -17.7% | [6] 11.4%

COc1nc(NC2OCC(OC(C)=O)C(OC(C)=O)C2OC(C)=O)c(-c2csc(N)n2)c(=O)n1C (stereo unspecified)
inactive: [1] -1.9% | [2] -21.9% | [3] -14.6% | [4] 13.6% | [5] -2.3% | [6] 6.85%
